D2 ag-1 = agonists of human D2 dopamine receptor; P14416; HEK293 T-REx D2 cells, calcium flux agonist mode; activation, % at 2 µM; hit rate 0.53% among 340,000;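 active means activation over 3 SD above normal in the single-dose calcium agonist read, cut at about 30% in these data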; further: 0% is about no effect
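Agonism scored from kinetic calcium signal (1 read/sec, 180 s) following compound pin transfer, after a 10 s baseline. Cells: HEK293 Trex line expressing inducible D2 receptor coupled to calcium, dye-loaded after overnight culture at 30 C.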
D2 PAM-1 = positive allosteric modulators of human D2 dopamine receptor; P14416; potentiation, % at 10 µM; HEK293 T-REx D2, calcium flux, EC20 dopamine potentiation; AID 485347; hit rate 0.34% among 340,000;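 active means potentiation over 3 SD above the plate norm, cut at about 30% in these data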; further: 0% is about no effect
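Cells plated with tetracycline inducer and held overnight at 30 C; calcium dye loaded 30–90 min at room temperature; baseline taken, compound added and read 180 s; EC20 dopamine then added and read 180 s.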
D2 ag-2 = activates the human D2 dopamine receptor. P14416. DiscoveRx PathHunter D2 beta-arrestin, luminescence, 90 min; 100% = 57 uM dopamine signal. activation, % (test concentration not listed). hit rate 0.084% among 360,000. AID 624465; in the data active means activation above about 40%; inconclusive means between about 15% and that limit
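Agonist mode: compounds alone added to overnight-plated D2 PathHunter cells for 90 min at 37 C, with 57 uM final dopamine (EC100) defining full response. Beta-arrestin recruitment detected by chemiluminescent reagent, read after 1 h at ambient temperature.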
D2 antagonist = antagonizes the human D2 dopamine receptor. inhibition, % at 10 µM. HEK293 TREx D2 cells, calcium flux, dopamine EC80. P14416. hit rate 2% among 340,000. AID 485344; in the data active means inhibition above about 30%; inactive means below that, where a call was filed; further: 0% is about no effect
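Dopamine at EC80 is the agonist stimulus; test compounds precede it by 180 s. Calcium flux read kinetically in a force-coupled, inducible HEK293 T-REx D2 cell line.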
D2 PAM-2 = positive allosteric modulators of human D2 dopamine receptor. potentiation, % (test concentration not listed). DiscoveRx D2 beta-arrestin cells, luminescence, 90 min; 100% = 57 uM dopamine signal. hit rate 0.23% among 360,000. P14416; in the data active means potentiation above about 50%; inconclusive means mostly about 30% to 49%
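PathHunter D2 cells, attached overnight at 37 deg C, received compound in DMSO plus dopamine at EC20 (50 nM final) for 90 min at 37 deg C. Beta-arrestin recruitment was read as luminescence after 1 h with detection reagent at ambient temperature.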
D3 ag = activates human D3 dopamine receptor beta-arrestin recruitment; shares compounds with D2 ag-1; DiscoveRx D3 beta-arrestin cells, luminescence, 90 min; Potency, µM (highest dose often 76.9 µM), inactives show at the top dose activation, actives largely listed as activators; hit rate 4% among 2,300; AID 720506;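 further: potency means the concentration at half of the fitted maximal effect; 100% = dopamine control response; nearly all actives have a fitted effect of over 70% in size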
Target sequence (P35462 whole entry, looked up): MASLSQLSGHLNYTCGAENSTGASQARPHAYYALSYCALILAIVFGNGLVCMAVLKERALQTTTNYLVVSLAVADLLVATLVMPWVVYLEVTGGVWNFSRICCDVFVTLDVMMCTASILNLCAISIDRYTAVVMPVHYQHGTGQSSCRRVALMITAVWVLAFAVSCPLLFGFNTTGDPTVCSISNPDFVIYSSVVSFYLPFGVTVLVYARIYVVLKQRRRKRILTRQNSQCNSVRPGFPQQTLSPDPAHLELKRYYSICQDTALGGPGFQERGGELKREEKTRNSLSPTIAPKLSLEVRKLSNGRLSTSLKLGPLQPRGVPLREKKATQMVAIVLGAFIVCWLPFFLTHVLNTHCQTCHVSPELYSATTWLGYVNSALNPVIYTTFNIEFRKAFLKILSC
D2 ag-3 = counter-screen for D3 agonists: human D2 dopamine receptor agonism; Potency, µM (series often up to 76.9 µM), without a hit: at the top dose activation, usual class: activators; shares compounds with D2 ag-1; hit rate 5.9% among 2,300; DiscoveRx PathHunter D2 beta-arrestin, luminescence, 90 min; response scale: percent relative to full dopamine signal; further: potency means the concentration at half of the fitted maximal effect; % of control where 0% means no effect; nearly all actives have a fitted effect of over 70% in size
* = called active by the depositor; ? = inconclusive; / = no result given. Hits are enriched below; roughly 2.4% of the tested compounds scored in any of these assays. Unless noted, the call rests on the fitted dose curve; in most records, active means well fitted activation curve with a large enough effect; inconclusive means small, poorly fitted or top-dose-only effect; inactive means flat fitted curve, though single readings scatter.

SMILES	D2 ag-1	D2 PAM-1	D2 ag-2	D2 antagonist	D2 PAM-2	D3 ag	D2 ag-3
CCC(=O)N1CCc2cc(Br)cc(S(=O)(=O)CCC(=O)Nc3ccc(Cl)cc3)c21	3	3	/	/	/	/	/
Cc1ccc2[nH]c3c(c2c1)CN(C(=O)CN1CC(C)OC(C)C1)CC3 (stereo not given)	2	-4	0	5	15	/	/
O=C(Nc1cccs1)Nc1ccccc1Cl	0	-5	-1	-1	-6	/	/
CCCCN(CC)CCCNC(=O)CC1Nc2ccccc2NC1=O (stereo not given)	75*	-14	9	40*	-7	-1%	2%
CCOc1ccc(CCNC(=O)c2sc3ncccc3c2-n2c(C)ccc2C)cc1	1	-1	/	/	/	/	/
COc1ccc(-c2cn3nc(N4CCC(C(=O)NCc5ccccc5F)CC4)sc3n2)cc1	1	4	/	/	/	/	/
COc1ccccc1N1CCN(CCCNc2c(C)c(=O)n(C)c(=O)n2C)CC1	/	/	11	/	-24	/	/
O=c1c(CN2CCN(c3ccccn3)CC2)coc2ccccc12	88*	-17	?	79*	19	11%	?
O=C(c1ccccc1Cl)N1CCNCC1	-1	-2	-2	-8	-5	/	/
O=C(Oc1ccc(F)cc1)c1nc(SCc2ccc(F)cc2)ncc1Cl	/	7	/	/	/	/	/
c1ccc(CCN=C2CCCc3c2[nH]c2ccccc32)cc1	77*	-23	13	58*	8	?	?
Cc1csc(SCC(=O)Nc2ccccc2C)n1	0	17	-4	7	-23	/	/
Cc1ccc(NC(=O)CN2CCN(c3ccccc3F)CC2)cc1F	-3	-28	/	/	/	/	/
CCC(NC(C)C)C(O)c1ccc(O)c2[nH]c(=O)ccc12 (stereo not given)	27	0	4	-11	-5	?	21%
Cc1c(Cl)cccc1NS(=O)(=O)c1ccccc1	/	/	-3	/	-4	/	/
Nc1nc(N2CCN(Cc3ccccc3)CC2)n[nH]1	94*	-27	68*	-19	?	?	4.5µM*
Cc1ccc(C(C)C)cc1S(=O)(=O)NCc1ccccn1	/	1	-2	/	6	-3%	0%
Cc1ccc2[nH]c3c(c2c1)CN(C(=O)CN1CCN(c2ccccn2)CC1)CC3	31*	-9	9	8	3	26%	18%
O=C(c1cccc(NS(=O)(=O)c2ccc(Br)cc2)c1)N1CCN(c2ccccc2O)CC1	1	-10	-5	3	-23	9%	11%
O=C(c1ccccc1)C1CN(Cc2ccccc2)CCC1(O)c1ccccc1 (stereo not given)	65*	-14	2	45*	-11	-8%	4%
CC(C)OCCCNc1nc2c(cnn2C)c(=O)[nH]1	/	/	0	/	-50	/	/
C#CCOCCOCCOCCNc1nc(N2CCN(C(=O)Cn3cc(CCO)nn3)CC2)nc(N2CCN(C(=O)[C@H](Cc3ccc(O)cc3)n3cc(CCO)nn3)CC2)n1	/	/	-1	/	-3	/	/
CCc1ccc2c(CN3CCC(C(=O)OC)CC3)cc(=O)oc2c1	106*	-42	66*	106*	21	4µM*	8.9µM*
COC(=O)c1cccc(NC(=O)CN2CCc3ccccc3C2)c1	5	6	-1	13	0	?	14%
Cc1sc2nc(CSC(C)C(=O)Nc3ccc(C#N)cc3)[nH]c(=O)c2c1C (stereo not given)	0	0	-5	-5	-13	/	/
SMILES	D2 ag-1	D2 PAM-1	D2 ag-2	D2 antagonist	D2 PAM-2	D3 ag	D2 ag-3
CC(C)c1ccc(S(=O)(=O)N2CCN(CC(O)CN3CCOCC3)CC2)cc1 (stereo not given)	0	1	-5	-2	-6	/	/
CC1CC(C)(C)N(C(=O)CN2CCN(C)CC2)c2ccccc21 (stereo not given)	0	4	-4	7	-4	/	/
C=CC[C@]12CCc3ccccc3C1N(c1ccc(C(=O)OCC)cc1)C2=O (stereo not given in full)	0	3	-3	-11	-6	-7%	-4%
O=C1c2cccnc2-c2ncccc21	/	/	-3	/	-1	/	/
COc1ccc(-c2noc(CC(=O)Nc3ccc(F)cc3F)n2)cc1	2	2	/	/	/	/	/
COc1ccc(OCC(O)CNC(C)c2ccccc2)cc1 (stereo not given)	2	6	-1	-10	-5	/	/
CC(C(=O)N(C)Cc1ccccc1)N1CCN(C/C=C/c2ccccc2)CC1 (stereo not given)	69*	-16	?	69*	-4	?	?
c1ccc2c(c1)c1c(c3ccccc32)CN2CCCC2C1 (stereo not given)	/	/	0	/	-19	/	/
O=C(Nc1ccc(-c2nc3ccccc3o2)cc1)c1cc(-n2cnnc2)ccc1Cl	0	9	2	7	19	?	6%
COc1ccc(C)cc1NC(=O)CC1NCCNC1=O (stereo not given)	-1	-2	/	/	/	/	/
Cc1ccc(Nc2nc(N)nc(CN3CCN(c4ccccc4F)CC3)n2)cc1	75*	-24	?	78*	18	-1%	?
COCCn1nnnc1CN1CCSCC1	1	1	3	-11	-7	/	/
CCc1cc(=O)[nH]c(SCc2nc(-c3ccc(C(F)(F)F)cc3)no2)n1	-1	/	/	/	/	/	/
CCOC(=O)c1nncc(-c2ccccc2)n1	0	16	-2	2	-5	-3%	-3%
CCN1c2ccccc2-c2nc(SCC(=O)Nc3cccc(C(F)(F)F)c3)ncc2S1(=O)=O	0	-5	/	/	/	/	/
O=C(Nc1ccc(F)cc1)C1CC2CCC1C2 (stereo not given)	/	/	13	/	-4	-10%	-6%
Cc1ccc(S(=O)(=O)N(C)C)cc1NC(=O)C1CCN(C(=O)Nc2ccccc2)CC1	1	-29	0	73*	-30	-2%	-4%
CCN(CC)C1=CC2=CC(=C(C#N)C#N)CCC2CC1 (stereo not given)	209*	-16	3	76*	-2	-7%	17%

From PubChem BioAssay
